From PubChem BioAssay come the findings set out here.

A short description of assay [1]: P. berghei load reduction in hepatocytes – cell-based, HepG2, luciferase luminescence, HepG2 viability, primary screen (AID 624349).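 Note: 100% = mean of DMSO negative control wells on the same plate.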 Conditions: P. berghei liver stage in HepG2, luciferase luminescence, concentration not given here; parasite load remaining: stronger effect = lower value; viability: measured here: HepG2 viability without parasites.
Assay [2] is described as follows: Wnt pathway potentiators raising nuclear beta-catenin – imaging, WNT3A-conditioned medium, mouse C2C12, NPC library, primary screen (AID 1117326; in the data active = nuclear beta-catenin stimulation mostly above about 4.2%, no sharp cut-off; inactive = mostly below about 10%). The following applies: stronger effect = higher value.
The nature of assay [3]: stimulators of insulin release from INS-1E, primary screen, cell-based, 5 mM glucose, NPC library (AID 1117329;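 active = compound raises insulin release from rat beta cells at 5 mM glucose, no numeric limit stated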). Conditions: rat INS-1E insulin secretion, at 10 µM, stronger effect = higher value.
The nature of assay [4]: growth inhibition of GSK3B-pretreated HCT116 cells – cell-based, CellTiter-Glo, 0.2 to 20 µM (AID 1117336;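 active = compounds lowering colon cancer cell viability after pretreatment blocking the GSK3B kinase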). The following applies: HCT116 viability after GSK3B inhibitor, at 20 µM, stronger effect = higher value. On the technique in general: In ATP-based viability assays light output follows the ATP content of the culture.
Assay [5] in a line: inhibition of endothelial tube formation, primary screen, imaging, VEGF stimulated, CD31 staining, tube area, NPC library (AID 1117340;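 active = compound that reduces growth-factor-driven endothelial tube area in a mixed cell culture, no cutoff stated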). The following applies: VEGF-stimulated ADSC/ECFC co-culture, at 10 µM, stronger effect = higher value.
Assay [6] is described as follows: GLP1 release stimulators, primary, NCI-H716, NPC library (AID 1117341;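 active = compound raises GLP1 secretion from the human gut endocrine cells, with no numeric limit stated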). Conditions: NCI-H716 cells, at 10 µM, stronger effect = higher value.
The nature of assay [7]: HCT116 colon cancer cell growth inhibition, primary screen, CellTiter-Glo luminescence, NPC library (AID 1117342;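 active = compounds that lower survival of HCT116 colon cancer cells in the luminescence readout, no numeric limit stated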). Conditions: at 20 µM (top of the series).
The nature of assay [8]: reduced SW480 viability measured with CellTiter-Glo, NPC library, primary (AID 1117343;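 active = compounds that lower viability of the colon cancer cells in the luminescence readout, with no numeric limit stated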). The following applies: CellTiter-Glo luminescence; at 20 µM (top of the series) unless noted.
A short description of assay [9]: NPC library primary testing for decreased DLD-1 cell viability via CellTiter-Glo (AID 1117346;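 active = compounds that lower survival of DLD-1 colon cancer cells in the luminescence readout, no cutoff given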). The following applies: DLD-1 viability, CellTiter-Glo luminescence; at 20 µM (top of the series).
The nature of assay [10]: viability loss with induced miR-34 in A549 – imaging, A549 dox-inducible miR-34, nuclei and caspase counts, primary screen (AID 1347080;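 active = compounds whose cell count with miR-34 switched on is under 0.7 times the count with it off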). Conditions: A549 miR-34 inducible, Hoechst nuclei count, 48 h.
Assay [11] is described as follows: MELAS cybrid and Rieske KO viability enhancers – cell-based, MELAS cybrids, Rieske KO mouse fibroblasts, CellTiter-Glo, primary screen (AID 1508586;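 active = mean z-score across replicates of 1.96 or higher in either the MELAS or the Rieske mutant cell line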;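 note: z relative to plate mean and SD of compound and empty wells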). The following applies: low glucose.
A short description of assay [12]: galactose survival enhancers in mitochondrial complex I cybrids – cell-based, galactose medium, ATP luminescence, primary screen (AID 1645843;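 active = z-score of at least 1.8 in each of two replicates, scored against plate mean and spread of sample wells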;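 note: positive z means more ATP and so rescue of galactose-driven cybrid death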). Conditions: complex I mutant cybrid cells, 72 h, stronger effect = higher value.
Assay [13] in a line: compounds altering viability of human ES cells (AID 493140; call rule not given here;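 note: cells exposed to compounds for four days before counting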). Conditions: human embryonic stem cell survival screen; stronger effect = higher value.
For assay [14], the target named is NAD(+) hydrolase SARM1 (Homo sapiens) (UniProt Q6SZW1). In words: blocking NAD cleavage by SARM1 SAM-TIR – cell lysate, NAD-Glo luminescence (AID 1508614;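 active = compound whose remaining NAD level is above about 45 nM, limit read from the data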;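 note: higher remaining NAD means stronger inhibition of SARM1 NADase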). Conditions: SAM-TIR HEK293T lysate NADase, at 1 µM, stronger effect = higher value.
NAD(+) hydrolase SARM1 (Homo sapiens), sequence (Q6SZW1 whole entry, looked up): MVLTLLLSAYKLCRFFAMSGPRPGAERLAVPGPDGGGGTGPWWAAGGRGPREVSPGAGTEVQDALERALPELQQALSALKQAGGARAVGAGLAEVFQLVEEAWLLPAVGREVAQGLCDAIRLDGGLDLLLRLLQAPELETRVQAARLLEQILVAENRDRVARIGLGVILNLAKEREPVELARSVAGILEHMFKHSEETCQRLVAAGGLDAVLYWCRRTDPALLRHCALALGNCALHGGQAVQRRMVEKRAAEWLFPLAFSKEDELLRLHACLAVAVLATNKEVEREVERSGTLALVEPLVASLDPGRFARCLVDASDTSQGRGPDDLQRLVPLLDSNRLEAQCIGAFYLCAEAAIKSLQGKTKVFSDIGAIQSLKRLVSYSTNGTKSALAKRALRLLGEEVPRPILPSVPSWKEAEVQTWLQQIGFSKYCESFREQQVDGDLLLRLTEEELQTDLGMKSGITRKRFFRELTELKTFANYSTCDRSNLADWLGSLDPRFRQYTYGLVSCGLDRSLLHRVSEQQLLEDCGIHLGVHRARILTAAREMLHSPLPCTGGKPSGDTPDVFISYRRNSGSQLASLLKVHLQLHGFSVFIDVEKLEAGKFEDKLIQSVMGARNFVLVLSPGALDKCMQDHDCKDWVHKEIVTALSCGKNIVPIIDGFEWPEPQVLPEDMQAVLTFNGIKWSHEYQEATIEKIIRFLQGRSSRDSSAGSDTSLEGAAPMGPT
Setting [15] is: stronger effect = lower value, cell number ratio, induced over uninduced.
Setting [16] is: measured here: relative caspase fold change +Dox/-Dox.
[17] abbreviates: measured here: total cells with miR-34 induction, stronger effect = lower value.
Setting [18] is: measured here: total cells without miR-34 induction.
The mark [19] stands for this setting: MELAS cybrid survival, CellTiter-Glo 48 h, stronger effect = higher value.
The mark [20] stands for this setting: Rieske KO mouse fibroblast survival, CellTiter-Glo 72 h.

Values joined by “and” are separate entries in the source; they are usually repeats but may differ in a detail not shown here. Equal entries are not always repeated. Active and inactive are the calls of the source. Cut-off read from the data, not from the text of the source, unless noted: active = parasite load remaining mostly below about 12% (no sharp cut-off); inactive = mostly above about 10%.

`CCCCN1C[C@H](O)[C@@H](O)[C@H](O)[C@H]1CO`: the parasite load remaining in [1] was 45.7% (inactive). Further, the viability in [1] was found to be 77.5%. For the same molecule, the nuclear beta-catenin stimulation in assay [2] (at 10 µM) is 2.8% (inactive); in assay [2] (stimulation, at 2 µM) it was 0.2%. Besides, the insulin secretion stimulation in assay [3] is -1.2% (inactive). In assay [4], the viability decrease was -13.2% (inactive). Besides, in assay [5], the tube area decrease is 8.1% (inactive). In addition, the GLP1 secretion stimulation in assay [6] was -0.1% (inactive). Moreover, the inhibition of viability in assay [7] was -0.5% (inactive). The viability decrease (inhibition) in assay [8] was 23.4% (inactive); in assay [9], 3.5% (inactive). For the same molecule, the fold change in assay [10] (setting [15]) is 0.88 (inactive); in [10] (setting [16]), 0.958. The cell count in assay [10] (setting [17]) stood at 9280; in assay [10] (setting [18]), 10500. Besides, the z-score in assay [11] (setting [19]) was 0.308 (inactive); in assay [11] (setting [20]), -0.247; in assay [12], 0.145 (inactive).

For the molecule `O=C(O)Cc1cccc2ccccc12`, the nuclear beta-catenin stimulation in assay [2] (at 10 µM) is -0.7% (inactive); in [2] (stimulation, at 2 µM) it was 0.6%. Moreover, in assay [3], the insulin secretion stimulation is -1.5% (inactive). In addition, in assay [4], the viability decrease is -6.45% (inactive). The tube area decrease in assay [5] is 0% (inactive). In addition, in [6], the GLP1 secretion stimulation was 1.9% (inactive). Also, the inhibition of viability in assay [7] was 12.9% (inactive). The viability decrease (inhibition) in assay [8] was 39.8% (inactive); in [9] it was -0.4% (inactive). Further, the fold change in assay [10] (setting [15]) was 0.971 (inactive); in assay [10] (setting [16]) it was 1.32. The figures for the cell count in assay [10] (setting [17]) and in assay [10] (setting [18]) were 8040 and 8280, respectively. Also, the figures for the z-score in assay [11] (setting [19]), in assay [11] (setting [20]) and in assay [12] were 0.391 (inactive), -0.24 and 0.46 (inactive), respectively.

For `CC(=O)OCC(=O)[C@@]1(OC(C)=O)[C@@H](C)C[C@H]2[C@@H]3C[C@H](F)C4=CC(=O)C=C[C@]4(C)[C@@]3(F)[C@@H](O)C[C@@]21C`, in assay [13], the survival is 6.42 (inactive). In assay [1], the parasite load remaining is 91.6% (inactive) and 91.1% (inactive). Moreover, the viability in assay [1] was 118% and 76.3%. The nuclear beta-catenin stimulation in assay [2] (at 10 µM) was 2.1% (inactive); in assay [2] (stimulation, at 2 µM), 0.9%. Also, the insulin secretion stimulation in assay [3] was 15.2% (inactive). Besides, the viability decrease in assay [4] is 4% (inactive). Further, in assay [5], the tube area decrease was -8.8% (inactive). Further, in assay [6], the GLP1 secretion stimulation is 1.7% (inactive). For the same molecule, the inhibition of viability in assay [7] is 17.6% (inactive). Also, the viability decrease (inhibition) in assay [8] is 16.6% (inactive); in assay [9], 7.1% (inactive). Further, the fold change in [10] (setting [15]) is 0.811 (inactive); in assay [10] (setting [16]), 1.36. Also, the cell count in assay [10] (setting [17]) came out at 7160; in assay [10] (setting [18]), 8820. For the same molecule, the results for the z-score in [11] (setting [19]) and in [11] (setting [20]) were -0.532 (inactive) and -0.0519, respectively. Further, the remaining NAD in assay [14] is 10 nM (inactive).

As to `CC(C)(CO)[C@@H](O)C(=O)NCCCO`, the survival in assay [13] was 26.3 (inactive). Also, in assay [1], the parasite load remaining is 20.9% (inactive) and 97.7% (inactive) and 20.3% (inactive). The viability in assay [1] was 47.1% and 90.5% and 98.9%. In addition, the nuclear beta-catenin stimulation was 1.6% (inactive) in assay [2] (at 10 µM) and 1.3% in [2] (stimulation, at 2 µM). Besides, the insulin secretion stimulation in assay [3] was -2.9% (inactive). In addition, the viability decrease in assay [4] is -4.45% (inactive). Moreover, the tube area decrease in [5] was 10.3% (inactive). For the same molecule, in [6], the GLP1 secretion stimulation was 3.1% (inactive). The inhibition of viability in assay [7] is 4.3% (inactive). Also, the viability decrease (inhibition) in assay [8] is 100% (active); in assay [9], -5.1% (inactive). Moreover, the fold change in assay [10] (setting [15]) is 0.883 (inactive) and 0.939 (inactive); in [10] (setting [16]), 1.21 and 2.44. The cell count in assay [10] (setting [17]) was 8270 and 12000; in assay [10] (setting [18]), 9370 and 12800. The z-score in assay [11] (setting [19]) was 0.185 (inactive); in assay [11] (setting [20]), 0.0963. Moreover, the remaining NAD in assay [14] is 10 nM (inactive).

As a reminder, the viability is a read-out of living cells in per cent, often relative to untreated cells.
